From PubChem BioAssay (NCATS)
Records with an inconclusive call do not appear. Active and inactive are the calls of the source. Calls come from the whole dose curve; as a rule, active = well fitted inhibition curve with a large enough effect; inconclusive = small, poorly fitted or top-dose-only effect; inactive = flat fitted curve, though single readings scatter.

Columns and labels:
Assay in all cases: qHTS profiling for inhibitors of Plasmodium falciparum proliferation (AID 504749); note: nearly all actives have a fitted effect of over 60% in size
Conditions in all cases: P. falciparum in erythrocytes, SYBR Green DNA, 72 h; series mostly up to 28.7 µM
CP191 = test system: CP191
Method in brief: (§1)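 Quantitative HTS: compounds pinned into medium, infected erythrocytes added (0.3% parasitemia, 2.5% hematocrit), 72 h culture at 37 C under 5% CO2. Saponin/Triton lysis with SYBR Green I, overnight RT, then fluorescence read.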

CP217 = test system: CP217
Method in brief: as §1

CP237 = test system: CP237
Method in brief: as §1

CP238 = test system: CP238
Method in brief: as §1

CP247 = test system: CP247
Method in brief: as §1

CP250 = test system: CP250
Method in brief: as §1

CP252 = test system: CP252
Method in brief: as §1

CP256 = test system: CP256
Method in brief: as §1

CP260 = test system: CP260
Method in brief: as §1

CP262 = test system: CP262
Method in brief: as §1

CP265 = test system: CP265
Method in brief: as §1

CP268 = test system: CP268
Method in brief: as §1

CP194 = test system: CP194
Method in brief: as §1

CP211 = test system: CP211
Method in brief: as §1

CP215 = test system: CP215
Method in brief: as §1

CP266 = test system: CP266
Method in brief: as §1

CP269 = test system: CP269
Method in brief: as §1

CP192 = test system: CP192
Method in brief: as §1

CP201 = test system: CP201
Method in brief: as §1

CP203 = test system: CP203
Method in brief: as §1

Measured: Potency
Potency is the fitted concentration of half-maximal effect.

CCN(CC)CCNC(=O)c1cc(S(C)(=O)=O)ccc1OC
inactive: CP191 | CP217 | CP237 | CP238 | CP247 | CP250 | CP252 | CP256 | CP260 | CP262 | CP265

O=C1NCN(c2ccccc2)C12CCN(CCCC(c1ccc(F)cc1)c1ccc(F)cc1)CC2
inactive: CP262
active: CP191 5.62 µM | CP217 8.91 µM | CP237 6.31 µM | CP238 8.91 µM | CP247 7.08 µM | CP250 10 µM | CP252 7.08 µM | CP256 5.01 µM | CP260 10 µM | CP265 5.62 µM | CP268 8.49 µM

CC(=O)[C@]1(O)Cc2c(O)c3c(c(O)c2[C@@H](O[C@H]2C[C@H](N)[C@H](O)[C@H](C)O2)C1)C(=O)c1ccccc1C3=O
active: CP191 3.16 µM | CP194 15.1 µM | CP211 13.5 µM | CP215 10.7 µM | CP217 5.01 µM | CP237 3.55 µM | CP238 7.08 µM | CP250 6.31 µM | CP252 7.94 µM | CP256 10 µM | CP260 2 µM | CP262 12 µM | CP266 8.49 µM | CP268 9.53 µM | CP269 10.7 µM

CNCCC(Oc1ccccc1OC)c1ccccc1 (stereo unspecified)
inactive: CP191 | CP192 | CP211 | CP215 | CP237 | CP250 | CP262 | CP266

COc1ccc(CCN(C)CCCC(C#N)(c2cc(OC)c(OC)c(OC)c2)C(C)C)cc1OC (stereo unspecified)
inactive: CP250 | CP265 | CP266

C[C@H](CS)C(=O)N1CCC[C@H]1C(=O)O
not listed: CP211 | CP192
inactive: all other assays above

CN(C)CCN(Cc1cccs1)c1ccccn1
active: CP203 12 µM | CP237 2 µM | CP238 11.2 µM | CP265 10 µM
inactive: CP191 | CP262

CN(C)CC/C=C1\c2ccccc2COc2ccccc21
active: CP203 13.5 µM | CP265 11.2 µM
inactive: CP191 | CP192 | CP250 | CP256 | CP262 | CP266

COc1cc(C(=O)OCCCN2CCCN(CCCOC(=O)c3cc(OC)c(OC)c(OC)c3)CC2)cc(OC)c1OC
active: CP191 12.6 µM | CP237 6.31 µM | CP247 7.94 µM | CP250 10 µM | CP260 10 µM | CP265 11.2 µM | CP269 7.57 µM

CCCCNc1ccc(C(=O)OCCN(C)C)cc1
not listed: CP194 | CP211 | CP266 | CP201
inactive: all other assays above

CCc1cccc(N(C)C(N)=Nc2cccc3ccccc23)c1
active: CP203 4.78 µM
inactive: CP192 | CP262

Brc1c(NC2=NCCN2)ccc2nccnc12
not listed: CP191 | CP260 | CP265
inactive: all other assays above

CN(C)CCOC(=O)COc1ccc(Cl)cc1
not listed: CP237 | CP247 | CP194 | CP266 | CP203
inactive: all other assays above

CCOC(=O)C1=C(C)NC(C)=C(C(=O)OC)C1c1cccc([N+](=O)[O-])c1 (stereo unspecified)
active: CP237 12.6 µM | CP238 10 µM | CP252 11.2 µM
inactive: CP266

Cc1nc2sccn2c(=O)c1CCN1CCC(=C(c2ccc(F)cc2)c2ccc(F)cc2)CC1
inactive: CP192 | CP201 | CP211 | CP256 | CP266 | CP268

CC(C)[N+](C)(CCOC(=O)C1c2ccccc2Oc2ccccc21)C(C)C
inactive: CP201 | CP211 | CP215 | CP266

CCCN1C[C@H](CSC)C[C@@H]2c3cccc4[nH]cc(c34)C[C@H]21
active: CP256 8.91 µM
inactive: CP192 | CP201 | CP215 | CP250 | CP262 | CP266 | CP269

c1cc(CN2CCCCC2)cc(OCCCNc2nc3ccccc3s2)c1
inactive: CP262

Cc1scc2c1N(C(=O)CN1CCN(C)CC1)c1ccccc1NC2=O
not listed: CP191 | CP262
inactive: all other assays above

Cc1nc2ccccn2c(=O)c1CCN1CCC(C(=O)c2ccc(F)cc2)CC1
active: CP191 7.94 µM
not listed: CP237 | CP247 | CP194 | CP203
inactive: all other assays above

CC(C)(C)c1ccc(C(=O)CCCN2CCC(OC(c3ccccc3)c3ccccc3)CC2)cc1
active: CP217 7.94 µM | CP237 11.2 µM | CP238 11.2 µM | CP252 10 µM | CP260 10 µM | CP269 7.57 µM

CN(C)CC[C@@H](c1ccc(Br)cc1)c1ccccn1
inactive: CP192 | CP211 | CP217 | CP250 | CP260 | CP262 | CP266

CCOC(=O)C1=C(C)NC(C)=C(C(=O)OC)C1c1cccc(Cl)c1Cl (stereo unspecified)
not listed: CP194 | CP215 | CP203
inactive: all other assays above

CN1C[C@H](C(=O)N[C@]2(C)O[C@@]3(O)[C@@H]4CCCN4C(=O)[C@H](Cc4ccccc4)N3C2=O)C[C@@H]2c3cccc4[nH]cc(c34)C[C@H]21
active: CP194 12 µM | CP203 10.7 µM | CP211 12 µM | CP215 13.5 µM | CP268 15.1 µM | CP269 8.49 µM

NC(N)=NC(=O)Cc1c(Cl)cccc1Cl
inactive: CP238 | CP266 | CP268
active: CP191 8.91 µM | CP217 6.31 µM | CP250 7.08 µM | CP256 12.6 µM | CP260 10 µM | CP262 4.26 µM

CC1=NS(=O)(=O)c2cc(Cl)ccc2N1
not listed: CP191 | CP238 | CP247 | CP250 | CP252 | CP256
inactive: all other assays above

C[n+]1cc2c3c(ccc2c2ccc4cc5c(cc4c21)OCO5)OCO3
inactive: CP192 | CP194 | CP201 | CP211 | CP215 | CP237 | CP238 | CP250 | CP266 | CP268 | CP269

CN(C)CCCN1c2ccccc2Sc2ccc(C(F)(F)F)cc21
not listed: CP191 | CP217 | CP237 | CP260 | CP194 | CP215 | CP203
inactive: all other assays above

CN(C)CCCN1c2ccccc2Sc2ccccc21
inactive: CP191 | CP192 | CP262 | CP266
active: CP203 4.05 µM | CP265 2.82 µM

CCC(=O)c1ccc2c(c1)N(CCCN(C)C)c1ccccc1S2
inactive: CP192 | CP250 | CP262 | CP266
active: CP260 11.2 µM

NC(N)=N/N=C/c1c(Cl)cccc1Cl
active: CP262 13.5 µM

CN(C)C/C=C(/c1ccc(Br)cc1)c1cccnc1
not listed: CP191 | CP237 | CP211 | CP192 | CP203
inactive: all other assays above

COc1ccc(CN(CCN(C)C)c2ccccn2)cc1
active: CP237 5.01 µM
not listed: CP265 | CP194 | CP266 | CP203
inactive: all other assays above

COCCOC(=O)C1=C(C)NC(C)=C(C(=O)OC(C)C)C1c1cccc([N+](=O)[O-])c1 (stereo unspecified)
active: CP203 12 µM
inactive: CP250 | CP256 | CP262 | CP266

CC1=C(C)C(=O)C(CCCCC#CCCCC#CCO)=C(C)C1=O
active: CP194 19 µM | CP203 15.1 µM | CP215 15.1 µM | CP217 10 µM | CP265 10 µM

O=C(CCCN1CCC(O)(c2cccc(C(F)(F)F)c2)CC1)c1ccc(F)cc1
inactive: CP201
active: CP191 7.94 µM | CP215 10.7 µM | CP237 7.94 µM | CP238 12.6 µM | CP247 7.08 µM | CP250 10 µM | CP260 11.2 µM | CP262 10.7 µM | CP265 10 µM

C=CCc1ccccc1OCC(O)CNC(C)C (stereo unspecified)
inactive: CP250 | CP262 | CP266
active: CP194 15.1 µM | CP203 10.7 µM | CP237 5.01 µM | CP238 11.2 µM

CCCC(C(=O)OCCN(CC)CC)(c1ccccc1)c1ccccc1
active: CP192 9.53 µM | CP203 12 µM | CP215 12 µM | CP237 10 µM | CP247 8.91 µM | CP265 10 µM | CP269 12 µM
